Inconclusive results are not listed. Active and inactive are the calls of the source. Unless noted, the call rests on the fitted dose curve.

From PubChem BioAssay (NCATS) come the findings set out here.

Test [1] deals with Estrogen receptor (Homo sapiens) (UniProt P03372). Briefly: qHTS assay for small molecule antagonists of estrogen receptor alpha signaling (AID 588513; active means well fitted curve in the direction sought with a large enough effect in the signal ratio, with a control signal flat, not every such curve was filed as active; the % refers to the signal ratio; further: on the % scale 0 is the no-effect control and ±100 the full control effect). In outline:
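ER-alpha-UAS-bla GripTite HEK 293 cells in 2% charcoal/dextran-treated FBS medium; compounds titrated (1:2, duplicate), then stimulated with 0.5 nM 17-beta-estradiol for 18 h at 37C. CCF4 beta-lactamase fluorescence; Hill-fit IC50 and efficacy.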

For test [2] the target is unchanged. Briefly: qHTS assay for small molecule agonists of estrogen receptor alpha signaling (AID 588514).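 Further: 0% = vehicle only and 100% = reference agonist; nearly all actives have a fitted effect of over 70% in size.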 The gist of the method:
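Read-out: CCF4 fluorescence from a beta-lactamase reporter in ER-alpha-UAS-bla HEK 293 cells after 18 hrs of compound exposure at 37 C. Normalized to 20 nM 17-beta-estradiol (100%) and DMSO (0%).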

A short description of test [3]: qHTS assay for small molecule antagonists of peroxisome proliferator-activated receptor delta signaling (AID 588535).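 Further: cells co-treated with a PPAR-delta agonist as stimulator during compound exposure.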 The conditions noted are these: HEK293T PPARd-UAS-bla, beta-lactamase FRET ratio, 18 h; 460 nm channel. In outline:
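Compounds tested in titration on PPAR-delta-UAS-bla HEK293T cells grown in charcoal/dextran-stripped serum (2%); beta-lactamase activity read via CCF4 emission at 460 and 530 nm.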

Test [4] addresses Peroxisome proliferator-activated receptor gamma (Homo sapiens) (UniProt P37231). Briefly: qHTS assay for small molecule agonists of peroxisome proliferator-activated receptor gamma signaling (AID 588536; active means well fitted curve in the direction sought with a large enough effect in the signal ratio, with a control signal flat, not every such curve was filed as active; the % refers to the signal ratio;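 further: 0% = DMSO basal wells and 100% = rosiglitazone at 2 µM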). The gist of the method:
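Cells were plated and held 6–6.5 h at 37 C, then compounds were added as a titration series. After a further 16 h, CCF4 dye was loaded for 2 h at room temperature and emission at 460/530 nm recorded.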

For test [5] the target is unchanged. The test is described as follows: qHTS assay for small molecule antagonists of peroxisome proliferator-activated receptor gamma signaling (AID 588537; active means well fitted inhibition curve with a large enough effect in the signal ratio, with a control signal flat, not every such curve was filed as active; the % refers to the signal ratio;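 further: reporter cells co-stimulated with 50 nM rosiglitazone agonist during compound treatment; % of control where 0% means no effect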). The gist of the method:
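HEK293 cells, PPAR-gamma-UAS-bla, 3000/well. Pre-incubation 6-6.5 h, 37 C. Compound titration with rosiglitazone 50 nM final, 16 h. CCF4 dye, 2 h RT, dual-emission fluorescence.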
(In general: Quantitative high-throughput screening tests each substance at several concentrations.)

Test [6] deals with Vitamin D3 receptor (Homo sapiens) (UniProt P11473). Briefly: qHTS assay for small molecule antagonists of vitamin D receptor signaling (AID 588541).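 Further: receptor activated by calcitriol during compound treatment; series mostly up to about 77 µM; on the % scale 0 is the no-effect control and ±100 the full control effect.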 The gist of the method: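 VDR-UAS-bla HEK293T cells (2000/well, 2% charcoal-stripped FBS) were treated with titrated compounds plus 1-alpha,25-dihydroxyvitamin D3 (50 nM or 3 nM final) for 16 h at 37 C. CCF4 beta-lactamase fluorescence was read; Hill fits gave IC50.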

For test [7] the target is unchanged. Briefly: qHTS assay for small molecule agonists of vitamin D receptor signaling (AID 588543).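 Further: 0% = DMSO basal and 100% = reference agonist control.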 In outline: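 VDR-UAS-bla HEK293T cells, 2000/well, 2% charcoal-stripped FBS; compound titration 16 h at 37 C; CCF4 beta-lactamase ratio read. Normalized to 50 nM 1-alpha,25-dihydroxyvitamin D3 (100%) and DMSO; Hill fit gives EC50, efficacy.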
Test [8] in a line: qHTS assay for small molecule agonists of retinoid X receptor alpha signaling (AID 588544).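 On activation: 0% = DMSO basal wells and 100% = reference agonist.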 The settings on record: HEK293T RXRa-UAS-bla, beta-lactamase reporter, 18 h; 530 nm emission.
Test [9] has as its target Retinoic acid receptor RXR-alpha (Homo sapiens) (UniProt P19793). Described as above.
Test [10] addresses Thyroid hormone receptor beta (Homo sapiens) (UniProt P10828). Briefly: qHTS assay for small molecule agonists of thyroid hormone receptor beta signaling (AID 588545).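 Further: 0% = DMSO only and 100% = 10 nM T3.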 The gist of the method: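 TR-UAS-bla-GripTite HEK 293 cells in medium with 2% charcoal/dextran FBS, 0.1 mM NEAA and 1 mM sodium pyruvate were treated with titrated compounds for 18 hrs at 37 C. Beta-lactamase reporter was read with CCF4 dye (ex 405, em 460/530 nm); EC50 from Hill fits.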

Test [11] can be described thus: qHTS assay for small molecule antagonists of retinoid X receptor alpha signaling (AID 588546; active means well fitted inhibition curve with a large enough effect in the signal ratio, with a control signal flat, not every such curve was filed as active; the % refers to the signal ratio;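 further: cells stimulated with 9-cis-retinoic acid as agonist; on the % scale 0 is the no-effect control and ±100 the full control effect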). The conditions noted are these: HEK293T RXRa-UAS-bla, beta-lactamase ratio, antagonist mode; measured here: W530 green channel, cytotoxicity proxy. In outline: (§1)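 Beta-lactamase reporter inhibition, read as CCF4 fluorescence ratio (ex 405, em 460/530 nm) after 2 h at RT. HEK293T UAS-bla cells, 2500/well, were stimulated with 9-cis-RA at 500 or 100 nM final alongside test compound for 18 h at 37 C.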

Test [12] deals with Retinoic acid receptor RXR-alpha (Homo sapiens) (UniProt P19793). Described as above. The conditions noted are these: HEK293T RXRa-UAS-bla, beta-lactamase ratio, antagonist mode. The gist of the method: as §1
Test [13] is described as follows: qHTS assay for small molecule activators of the nuclear factor-kappa B (NF-kB) signaling pathway (AID 651749; active means well fitted activation curve with a large enough effect in the signal ratio; the % refers to the signal ratio; further: series mostly up to about 77 µM; % of control where 0% means no effect). The conditions noted are these: NF-kB-bla ME-180 cells, beta-lactamase FRET ratio, 16 h; activation: stronger effect = higher value. In outline: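 Beta-lactamase reporter expression, controlled by NF-kB response elements in ME-180 cells, was quantified fluorometrically via FRET disruption; cells at 2,000/well had been incubated with 23 nL test compound for 16 hr.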

The nature of test [14]: qHTS assay for environmental chemicals that activate the Aryl hydrocarbon Receptor (AhR) signaling pathway (AID 651777; active means well fitted curve in the direction sought with a large enough effect; an effect the other way counts as inactive or inconclusive; further: % of control where 0% means no effect; nearly all actives have a fitted effect of over 15% in size). The conditions noted are these: 1A2-DRE human hepatoma cells, luciferase, 24 h; activation: stronger effect = higher value. The gist of the method: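 Concentration–response screening used 1,200 1A2-DRE cells per well, 24 hr compound exposure (37 C, 5% CO2), and One-Glo luminescence as the AhR-driven CYP1A2 reporter signal.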

Test [15] is described as follows: qHTS assay for small molecule agonists of the antioxidant response element (ARE) signaling pathway measured by Nrf2-dependant transcriptional activity - cell viability counter screen (AID 720653; active means well fitted curve in the direction sought with a large enough effect in the repeat runs; an effect the other way counts as inactive or inconclusive; further: on the % scale 0 is the no-effect control and ±100 the full control effect). The settings on record: ARE-bla HepG2 viability, CellTiter-Glo ATP luminescence, 16 h; max response: stronger effect = lower value. In outline: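 ARE-bla HepG2 cells (2,000/well) rested 5 hrs at 37C/5% CO2, then exposed to compounds in DMSO for 16 hrs. Viability was read in the same wells as intracellular ATP by luminescence, 30 min at room temperature after reagent addition.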

A short description of test [16]: qHTS assay for cell viability of HEK293 cells (AID 743288; active means well fitted curve in the direction sought with a large enough effect; an effect the other way counts as inactive or inconclusive; further: on the % scale 0 is the no-effect control and ±100 the full control effect; nearly all actives have a fitted effect of over 50% in size). The conditions noted are these: ATP luminescence (CellTiter-Glo), 18 h; max response: stronger effect = lower value. The gist of the method: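 Steps: plate 2,000 parental HEK293 cells per well; incubate ≥5 h, 37 C; add compounds in DMSO; incubate 18 h, 37 C; add CellTiter-Glo; wait 30 min at room temperature; read luminescence.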

Test [17] is described as follows: qHTS assay for cell viability of the p53RE-bla HCT-116 cell line (AID 743292; active means well fitted curve in the direction sought with a large enough effect; an effect the other way counts as inactive or inconclusive; further: on the % scale 0 is the no-effect control and ±100 the full control effect; nearly all actives have a fitted effect of over 55% in size). In outline: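 Compound-exposed HCT-116 (p53RE-bla) cells, 4,000 per well, were kept 16 h at 37 C following a 5 h preincubation. Cell number was estimated from total ATP by CellTiter-Glo luminescence read after 30 min at room temperature.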
For test [18], the target named is Nuclear receptor subfamily 1 group I member 2 (Rattus norvegicus) (UniProt Q9R1A7). The test is described as follows: qHTS assay for small molecule activators of the rat pregnane X receptor (rPXR) signaling pathway (AID 651751; call rule not given here; further: 0% is about no effect). The conditions noted are these: rPXR reporter cells, luciferase (One-Glo), 24 h.
A short description of test [19]: qHTS assay for small molecule activators of the human pregnane X receptor (PXR) signaling pathway (AID 720659; call rule not given here; further: 0% is about no effect).
The target in test [20] is Peroxisome proliferator-activated receptor alpha (Homo sapiens) (UniProt Q07869). Briefly: qHTS assay for small molecule agonists of the peroxisome proliferator-activated receptor alpha (PPARalpha) signaling pathway (AID 651778; active means well fitted curve in the direction sought with a large enough effect; an effect the other way counts as inactive or inconclusive; further: % of control where 0% means no effect). The conditions noted are these: PathHunter PPARalpha complementation, chemiluminescence, 6 h; max response: stronger effect = higher value. In outline:
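Cells plated at 2,000/well and held overnight at 37 C, 5% CO2, then compound added by pin tool for 6 hr; after PathHunter detection reagent and 60 min at room temperature, chemiluminescence from enzyme complementation was read.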

Chain of Vitamin D3 receptor (Homo sapiens) (P11473 whole entry, looked up): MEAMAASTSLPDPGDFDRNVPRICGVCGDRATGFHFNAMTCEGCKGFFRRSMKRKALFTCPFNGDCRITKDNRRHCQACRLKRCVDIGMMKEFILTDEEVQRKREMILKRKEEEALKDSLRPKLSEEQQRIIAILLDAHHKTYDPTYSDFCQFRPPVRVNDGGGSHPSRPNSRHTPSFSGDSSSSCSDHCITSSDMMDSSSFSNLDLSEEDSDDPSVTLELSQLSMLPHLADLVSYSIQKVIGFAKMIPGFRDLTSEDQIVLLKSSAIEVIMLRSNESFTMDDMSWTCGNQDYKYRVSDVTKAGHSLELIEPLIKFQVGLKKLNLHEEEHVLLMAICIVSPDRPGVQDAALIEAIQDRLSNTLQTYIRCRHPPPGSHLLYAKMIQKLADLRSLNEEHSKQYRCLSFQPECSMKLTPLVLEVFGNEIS
Chain of Thyroid hormone receptor beta (Homo sapiens) (P10828 whole entry, looked up): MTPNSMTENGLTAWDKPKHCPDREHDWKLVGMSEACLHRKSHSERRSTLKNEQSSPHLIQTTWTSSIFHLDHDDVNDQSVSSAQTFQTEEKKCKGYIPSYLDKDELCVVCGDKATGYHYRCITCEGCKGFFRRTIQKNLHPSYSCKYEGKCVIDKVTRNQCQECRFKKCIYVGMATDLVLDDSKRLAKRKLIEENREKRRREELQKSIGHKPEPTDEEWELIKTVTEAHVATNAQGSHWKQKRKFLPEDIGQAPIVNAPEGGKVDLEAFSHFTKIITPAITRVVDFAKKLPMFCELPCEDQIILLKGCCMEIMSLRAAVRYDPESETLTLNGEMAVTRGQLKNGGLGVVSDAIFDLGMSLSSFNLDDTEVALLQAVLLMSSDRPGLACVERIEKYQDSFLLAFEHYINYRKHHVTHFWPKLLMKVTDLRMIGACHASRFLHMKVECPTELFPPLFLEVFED
Chain of Peroxisome proliferator-activated receptor alpha (Homo sapiens) (Q07869 whole entry, looked up): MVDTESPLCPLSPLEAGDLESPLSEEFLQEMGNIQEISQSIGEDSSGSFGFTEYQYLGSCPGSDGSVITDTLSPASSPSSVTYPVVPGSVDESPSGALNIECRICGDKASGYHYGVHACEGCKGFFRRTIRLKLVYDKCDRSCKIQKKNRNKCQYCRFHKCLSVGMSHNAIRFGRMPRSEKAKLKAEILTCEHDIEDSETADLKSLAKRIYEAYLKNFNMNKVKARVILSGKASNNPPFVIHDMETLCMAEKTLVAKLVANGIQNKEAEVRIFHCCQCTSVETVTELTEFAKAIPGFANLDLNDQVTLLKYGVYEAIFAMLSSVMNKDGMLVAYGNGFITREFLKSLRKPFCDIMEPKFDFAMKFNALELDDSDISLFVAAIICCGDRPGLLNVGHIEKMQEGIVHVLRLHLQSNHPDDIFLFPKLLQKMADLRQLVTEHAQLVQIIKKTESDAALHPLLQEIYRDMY
Chain of Nuclear receptor subfamily 1 group I member 2 (Rattus norvegicus) (Q9R1A7 whole entry, looked up): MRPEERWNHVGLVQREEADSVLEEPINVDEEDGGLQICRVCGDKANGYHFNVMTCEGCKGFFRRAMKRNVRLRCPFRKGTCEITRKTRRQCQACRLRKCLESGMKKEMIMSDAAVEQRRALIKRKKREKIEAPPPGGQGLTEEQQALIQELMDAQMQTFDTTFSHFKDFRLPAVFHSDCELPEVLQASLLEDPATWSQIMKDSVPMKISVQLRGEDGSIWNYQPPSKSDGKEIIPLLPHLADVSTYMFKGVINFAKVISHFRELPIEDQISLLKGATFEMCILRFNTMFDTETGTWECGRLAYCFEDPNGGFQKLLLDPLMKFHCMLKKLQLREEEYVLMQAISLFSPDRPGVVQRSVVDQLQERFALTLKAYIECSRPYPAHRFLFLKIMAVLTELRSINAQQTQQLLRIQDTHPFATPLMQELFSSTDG
Chain of Peroxisome proliferator-activated receptor gamma (Homo sapiens) (P37231 whole entry, looked up): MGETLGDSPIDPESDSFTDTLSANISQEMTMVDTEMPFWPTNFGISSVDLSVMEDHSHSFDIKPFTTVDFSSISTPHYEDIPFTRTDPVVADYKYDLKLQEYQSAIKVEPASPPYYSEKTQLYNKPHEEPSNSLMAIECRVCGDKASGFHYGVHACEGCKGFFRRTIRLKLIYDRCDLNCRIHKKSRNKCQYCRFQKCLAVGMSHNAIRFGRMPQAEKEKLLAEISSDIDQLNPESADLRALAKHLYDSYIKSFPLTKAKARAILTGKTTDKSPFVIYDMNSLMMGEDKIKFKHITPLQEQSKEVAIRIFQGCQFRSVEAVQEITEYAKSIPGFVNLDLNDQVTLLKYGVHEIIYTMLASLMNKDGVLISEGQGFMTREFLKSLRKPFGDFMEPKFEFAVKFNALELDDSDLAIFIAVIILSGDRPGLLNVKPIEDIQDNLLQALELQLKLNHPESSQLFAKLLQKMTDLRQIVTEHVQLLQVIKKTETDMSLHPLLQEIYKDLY
Chain of Estrogen receptor (Homo sapiens) (P03372 whole entry, looked up): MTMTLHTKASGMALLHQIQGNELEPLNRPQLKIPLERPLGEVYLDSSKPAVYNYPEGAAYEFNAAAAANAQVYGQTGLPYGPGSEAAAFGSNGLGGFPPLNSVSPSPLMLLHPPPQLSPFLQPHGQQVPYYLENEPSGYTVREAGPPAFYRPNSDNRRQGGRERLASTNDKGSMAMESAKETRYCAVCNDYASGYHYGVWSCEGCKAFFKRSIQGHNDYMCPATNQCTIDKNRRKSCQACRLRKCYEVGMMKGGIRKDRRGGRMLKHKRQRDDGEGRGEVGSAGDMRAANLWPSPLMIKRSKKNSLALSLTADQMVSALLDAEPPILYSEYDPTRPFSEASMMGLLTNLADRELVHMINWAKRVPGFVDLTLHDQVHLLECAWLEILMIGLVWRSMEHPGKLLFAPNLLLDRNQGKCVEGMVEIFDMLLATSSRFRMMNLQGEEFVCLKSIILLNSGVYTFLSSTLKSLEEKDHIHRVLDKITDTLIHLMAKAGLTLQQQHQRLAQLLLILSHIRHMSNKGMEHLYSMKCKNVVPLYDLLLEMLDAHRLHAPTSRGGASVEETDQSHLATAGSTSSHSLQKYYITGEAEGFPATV
Chain of Retinoic acid receptor RXR-alpha (Homo sapiens) (P19793 whole entry, looked up): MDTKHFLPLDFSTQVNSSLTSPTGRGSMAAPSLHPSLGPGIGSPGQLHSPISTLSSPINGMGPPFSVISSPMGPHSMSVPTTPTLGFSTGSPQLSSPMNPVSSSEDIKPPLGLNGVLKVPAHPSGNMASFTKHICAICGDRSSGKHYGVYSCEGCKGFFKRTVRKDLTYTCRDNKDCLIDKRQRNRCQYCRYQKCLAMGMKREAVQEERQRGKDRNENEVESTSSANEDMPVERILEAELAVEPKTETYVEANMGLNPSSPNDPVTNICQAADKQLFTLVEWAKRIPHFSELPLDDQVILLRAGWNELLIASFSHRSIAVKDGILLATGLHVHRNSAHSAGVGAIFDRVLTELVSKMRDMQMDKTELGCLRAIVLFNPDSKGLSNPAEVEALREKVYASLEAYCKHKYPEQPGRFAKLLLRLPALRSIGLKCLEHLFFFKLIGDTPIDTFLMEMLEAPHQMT

As to `CCc1cccc(C)c1N(C(=O)CS(=O)(=O)O)[C@@H](C)COC`, the Potency result in test [1], in [2], in [5], in test [6], in [9] and in test [10] was “inactive” throughout. In addition, the Potency entry in test [17] was “inactive”. Besides, the max response in [3] was 24.1%; in [8], -8.42%; in test [11], 9.75%; in test [12] it was -22.6% (inactive); in test [15] it was -5.93% (inactive); in test [16], -5.4% (inactive). Moreover, the max response in test [18] was -5.94% (inactive). The compound was called inactive in test [4], in test [7] and in [19]. The activation in test [13] is -2.32% (inactive); in [14] it was -0.669% (inactive).
On to `CS/C(=N\O)C(=O)N(C)C`, for which the Potency entry in test [1], in test [2], in test [5], in test [6], in test [9] and in test [17] was “inactive” each time. Moreover, the max response in [3] was 31.5%; in test [8], 6.39%; in [11], 0.656%; in test [12], -15.6% (inactive); in [20], -1.04% (inactive); in test [15], -5.16% (inactive). Moreover, the max response is -6.73% (inactive) in test [16] and -0.0731% (inactive) in test [18]. Further, the compound was called inactive in test [4], in test [7] and in test [19]. Also, the results for the activation in test [13] and in [14] were -2.88% (inactive) and -0.34% (inactive), respectively.
In the case of `CCCCCCCC[Si](Cl)(Cl)Cl`, the Potency entry in [1], in [2], in test [5], in test [6], in [9] and in test [10] was “inactive” throughout. The Potency result in test [17] is “inactive”. Further, the max response was -4.76% in test [3]; -7.78% in test [8]; -3.5% in [11]; -13.9% (inactive) in test [12]; -0.623% (inactive) in test [20]; -9.8% (inactive) in test [15]. Further, the max response in test [16] was -3.47% (inactive); in test [18], 0.644% (inactive). Also, the outcome in [4], in [7] and in [19] was inactive. Also, the activation in test [13] was -3.66% (inactive); in [14] it was 3.53% (inactive).
`C[Si](Cl)(Cl)[Si](C)(Cl)Cl`: the Potency entry in test [1], in test [2], in [5], in test [6], in test [10] and in test [17] was “inactive” throughout. For the same compound, the max response was -5.47% in test [3]; -10.2% in test [8]; -10.7% in test [11]; -4.71% (inactive) in [12]; -2.05% (inactive) in test [20]; -3.61% (inactive) in test [15]. Also, the results for the max response in [16] and in [18] were -7.2% (inactive) and 6.3% (inactive), respectively. The result in test [4], in test [7] and in test [19] was inactive. Further, the results for the activation in [13] and in [14] were -1.71% (inactive) and 0.351% (inactive), respectively.
